Test results taken from PubChem BioAssay (NCATS).
Records with an inconclusive call do not appear. Where a call stands in place of a potency, no number is given. The source made the active and inactive calls. Unless noted, the call rests on the fitted dose curve; in most records, active means well fitted curve in the direction sought with a large enough effect; inconclusive means small, poorly fitted or top-dose-only effect, or another doubt; inactive means no such curve, though single readings can be large; an effect the other way counts as inactive or inconclusive.

Tests used:
[1] = target: Glutathione peroxidase 1 (Homo sapiens) (UniProt P07203); test: Primary qHTS Assay for Inhibitors of Recombinant Selenoprotein Glutathione Peroxidase 1 (GPX1) (AID 1845191); further: nearly all actives have a fitted effect of over 65% in size
Method in brief: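 GR-coupled assay: compounds preincubated 30 min at room temperature with GPX1, then reaction started with CHP; final 10 nM GPX1, 1 mM GSH, 0.5 mM CHP, 0.5 mM NADPH, 100 nM GR, 0.01% BSA, pH 7.5 Tris buffer. NADPH fluorescence (340/450 nm) read at 0 and 15 min.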

[2] = S16 Schwann cell PMP22 intronic element beta-lactamase assay (AID 624044; calls by dose curve; further: nearly all actives have a fitted effect of over 15% in size); settings: S16 rat Schwann cells, PMP22 element beta-lactamase FRET, 24 h; ratio activity, negative = inhibition: at 38.3 µM (top of the series) unless noted
Method in brief: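 Rat S16 Schwann cells with beta-Lac driven by a PMP22 intronic element, compound-treated 24 h at 37 °C. LiveBLAzer FRET B/G read: 460 nm normalized to potassium clavulanate vs DMSO; 535 nm FRET as viability; concentration-effect curves classified.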

7G8 = test: qHTS profiling for inhibitors of Plasmodium falciparum proliferation (AID 504749); further: nearly all actives have a fitted effect of over 60% in size; further: potency means the concentration at half of the fitted maximal effect; settings: P. falciparum in erythrocytes, SYBR Green DNA, 72 h; series mostly up to 12.8 µM
Method in brief: (§1)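 Readout was DNA-dye fluorescence from lysed cultures, ex 485/em 535 nm. Parasitized red cells had grown 72 h with compound; data scaled between 0.29 uM artemisinin and DMSO wells and corrected using vehicle-only plates.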

ATS189 = test: as above; settings: P. falciparum in erythrocytes, SYBR Green DNA, 72 h; series mostly up to 28.7 µM
Method in brief: as §1

CP185 = test: as above; settings: P. falciparum in erythrocytes, SYBR Green DNA, 72 h; series mostly up to 28.7 µM
Method in brief: as §1

CP192 = test: as above; settings: P. falciparum in erythrocytes, SYBR Green DNA, 72 h; series mostly up to 28.7 µM
Method in brief: as §1

CP238 = test: as above; settings: P. falciparum in erythrocytes, SYBR Green DNA, 72 h; series mostly up to 28.7 µM
Method in brief: as §1

CP247 = test: as above; settings: P. falciparum in erythrocytes, SYBR Green DNA, 72 h; series mostly up to 28.7 µM
Method in brief: as §1

CP260 = test: as above; settings: P. falciparum in erythrocytes, SYBR Green DNA, 72 h; series mostly up to 28.7 µM
Method in brief: as §1

CP329 = test: as above; settings: P. falciparum in erythrocytes, SYBR Green DNA, 72 h; series mostly up to 28.7 µM
Method in brief: as §1

DFO2036 = test: as above; settings: P. falciparum in erythrocytes, SYBR Green DNA, 72 h; series mostly up to 28.7 µM
Method in brief: as §1

Dd2 = test: as above; settings: P. falciparum in erythrocytes, SYBR Green DNA, 72 h; series mostly up to 28.7 µM
Method in brief: as §1

ECU = test: as above; settings: P. falciparum in erythrocytes, SYBR Green DNA, 72 h; series mostly up to 28.7 µM
Method in brief: as §1

ICS = test: as above; settings: P. falciparum in erythrocytes, SYBR Green DNA, 72 h; series mostly up to 28.7 µM
Method in brief: as §1

P94_40 = test: as above; settings: P. falciparum in erythrocytes, SYBR Green DNA, 72 h; series mostly up to 28.7 µM
Method in brief: as §1

PC49 = test: as above; settings: P. falciparum in erythrocytes, SYBR Green DNA, 72 h; series mostly up to 28.7 µM
Method in brief: as §1

TAB109 = test: as above; settings: P. falciparum in erythrocytes, SYBR Green DNA, 72 h; series mostly up to 12.8 µM
Method in brief: as §1

TAB113 = test: as above; settings: P. falciparum in erythrocytes, SYBR Green DNA, 72 h; series mostly up to 28.7 µM
Method in brief: as §1

[3] = target: DNA dC->dU-editing enzyme APOBEC-3G (Homo sapiens) (UniProt Q9HC16); test: qHTS for inhibitors of Vif-A3G interactions: Validation (AID 588379)
Method in brief: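 HeLa cells stably expressing Vif and A3G-eYFP, 700 cells/well, incubated overnight at 37 deg C, then exposed to compound overnight at 37 deg C. Inhibition of Vif-mediated degradation read as increased yellow fluorescence (Ex 488/Em 500-530) by laser-scanning cytometry.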

[4] = target: Cytochrome P450 2D6 (Homo sapiens) (UniProt P10635); test: qHTS Assay for Inhibitors and Substrates of Cytochrome P450 2D6 (AID 891); further: potency means the concentration at half of the fitted maximal effect; nearly all actives have a fitted effect of over 60% in size
Method in brief: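 Human CYP2D6 (5 nM) with 30 uM Luciferin-ME EGE (at Km) in 100 mM KPO4, compound preincubated 10 min, then NADPH regeneration system for 60 min at room temperature. Luciferin read by luminescence; normalized to 1.43 uM quinidine.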

DNA dC->dU-editing enzyme APOBEC-3G (Homo sapiens), sequence (Q9HC16 whole entry, looked up): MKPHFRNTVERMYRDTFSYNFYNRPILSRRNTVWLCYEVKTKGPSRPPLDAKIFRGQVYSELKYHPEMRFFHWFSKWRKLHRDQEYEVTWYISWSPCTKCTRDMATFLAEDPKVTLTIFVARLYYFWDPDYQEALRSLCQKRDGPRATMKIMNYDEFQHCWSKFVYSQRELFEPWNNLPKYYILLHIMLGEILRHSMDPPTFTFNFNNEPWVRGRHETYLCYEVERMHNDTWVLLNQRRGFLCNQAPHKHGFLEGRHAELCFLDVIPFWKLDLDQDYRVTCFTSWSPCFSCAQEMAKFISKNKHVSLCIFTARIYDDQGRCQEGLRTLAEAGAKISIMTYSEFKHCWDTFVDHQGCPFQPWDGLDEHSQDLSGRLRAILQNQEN
Cytochrome P450 2D6 (Homo sapiens), sequence (P10635 whole entry, looked up): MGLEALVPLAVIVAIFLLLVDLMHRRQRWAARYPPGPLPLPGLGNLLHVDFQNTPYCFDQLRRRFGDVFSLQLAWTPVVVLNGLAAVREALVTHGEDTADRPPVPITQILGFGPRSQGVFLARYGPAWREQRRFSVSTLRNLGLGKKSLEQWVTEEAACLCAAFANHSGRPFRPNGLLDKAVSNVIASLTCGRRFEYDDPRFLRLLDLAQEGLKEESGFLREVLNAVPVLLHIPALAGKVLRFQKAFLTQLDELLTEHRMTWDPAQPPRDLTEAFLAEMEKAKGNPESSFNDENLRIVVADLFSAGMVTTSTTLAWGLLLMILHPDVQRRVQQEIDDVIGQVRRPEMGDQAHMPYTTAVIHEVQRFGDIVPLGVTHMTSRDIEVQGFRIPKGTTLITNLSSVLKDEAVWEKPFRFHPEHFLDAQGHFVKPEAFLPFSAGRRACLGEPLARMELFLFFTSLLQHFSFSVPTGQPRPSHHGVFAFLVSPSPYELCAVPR
Glutathione peroxidase 1 (Homo sapiens), sequence (P07203 whole entry, looked up): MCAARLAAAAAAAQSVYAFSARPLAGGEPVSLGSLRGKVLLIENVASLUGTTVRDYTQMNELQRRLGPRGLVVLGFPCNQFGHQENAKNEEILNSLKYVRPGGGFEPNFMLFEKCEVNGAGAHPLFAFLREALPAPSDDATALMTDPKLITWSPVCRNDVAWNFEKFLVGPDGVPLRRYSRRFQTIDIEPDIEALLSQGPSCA

SMILES: Cn1c(CCCCCCC(=O)NO)nc2cc(N(CCCl)CCCl)ccc21
- Potency [1]: inactive

SMILES: C=CCN1CC[C@]2(C)c3cc(O)ccc3CC1[C@@H]2C
- Potency [1]: inactive

SMILES: C[C@]12CC[C@H]3[C@@H](CCC4=CC(=O)CC[C@@]43C)[C@@H]1CC[C@@H]2O
- Potency [2]: inactive
- Potency (7G8): inactive
- Potency (ATS189): inactive
- Potency (CP185): inactive
- Potency (CP192): inactive
- Potency (CP238): inactive
- Potency (CP247): inactive
- Potency (CP260): inactive
- Potency (CP329): inactive
- Potency (DFO2036): inactive
- Potency (Dd2): inactive
- Potency (ECU): inactive
- Potency (ICS): inactive
- Potency (P94_40): inactive
- Potency (PC49): inactive
- Potency (TAB109): inactive
- Potency (TAB113): inactive

SMILES: C=C[C@H]1CN2CC[C@H]1C[C@H]2c1[nH]c2ccccc2c1CCO
- outcome [3]: inactive

SMILES: Cc1nnc2ccc(-c3cccc(C(F)(F)F)c3)nn12
- outcome [3]: inactive

SMILES: CC(C)CN1CC[C@@]2(CCCN(C(=O)Oc3ccccc3)C2)C1
- Potency [4]: 6.31 µM (active)

SMILES: CC1CC[C@@]2(NC1)O[C@@H]1C[C@H]3C4CC=C5C[C@@H](O)CC[C@]5(C)C4CC[C@]3(C)[C@H]1[C@@H]2C (some centres not stated)
- outcome [3]: inactive

SMILES: Clc1ccc([C@@H](OCCN2CCCCC2)c2ccccc2)cc1
- Potency [4]: 0.0158 µM (active)
- Potency [2]: inactive
- Potency (7G8): 3.55 µM (active)
- Potency (ATS189): 3.16 µM (active)
- Potency (CP185): inactive
- Potency (CP192): inactive
- Potency (CP238): inactive
- Potency (CP260): 3.16 µM (active)
- Potency (CP329): inactive
- Potency (DFO2036): inactive
- Potency (Dd2): 4.47 µM (active)
- Potency (ICS): 1.58 µM (active)
- Potency (P94_40): 3.55 µM (active)

SMILES: CC[C@]1(c2cccc(O)c2)CCCCN(C)C1
- Potency [2]: inactive
- Potency (7G8): inactive
- Potency (CP247): inactive
- Potency (CP260): inactive
- Potency (Dd2): 3.16 µM (active)
- Potency (ECU): inactive
- Potency (ICS): inactive
- Potency (PC49): inactive
- Potency (TAB109): inactive
- Potency (TAB113): inactive

SMILES: COc1ccc(NC(=O)N2CC[C@@]3(CCCN(C(=O)Oc4ccccc4)C3)C2)cc1
- Potency [4]: 6.31 µM (active)
